Rows were chosen to be rich in hits. Some 4.8% of all compounds tested hit in one or more screens of this group.
HEK293 cAMP ctrl: parental HEK293 cAMP activation (counter-screen) | parental HEK293 CNG cAMP sensor, membrane potential fluorescence | Potency, µM (series often up to 57.1 µM), for inactives: top-dose activation, usual class: activators | hit rate 2.5% among 73,000; also: % of control where 0% means no effect; nearly all actives have a fitted effect of over 55% in size
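Parental HEK 293 cells stably expressing a modified CNG channel (no TSHR) report cAMP rise as membrane depolarization. Membrane potential dye with 100 uM RO 20-1724 was loaded for 60 min at room temperature, then compound added for 30 min; fluorescence read at 590 nm.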
Caspase-7 inhib: caspase-7 (human) inhibition, allosteric or competitive; Potency, µM (highest dose often 57.5 µM), for inactives: at the highest dose activity change, negative = inhibition, hits mostly inhibitors; recombinant caspase-7, Ac-DEVD-AFC fluorescence rate; hit rate 0.02% among 75,000; AID 889; active = well fitted inhibition curve with a large enough effect in the main read-out, with a control signal flat, not every such curve was filed as active; inconclusive = small, poorly fitted or top-dose-only effect, or a change in a side signal; also: % of control where 0% means no effect
ERK AVP inh: blocks ERK signaling stimulated by vasopressin. HEK293-V1b, vasopressin-stimulated pERK AlphaScreen. Potency, µM (series often up to 57.5 µM), without a hit: top-dose activity, negative = inhibition, usual class: inhibitors. hit rate 0.99% among 72,000. AID 995; also: % is scaled to controls: 0 for no effect and ±100 for the full control effect; nearly all actives have a fitted effect of over 55% in size
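HEK293 cells stably expressing V1b receptor, seeded overnight in 1% FBS, were treated with compounds for 30 min at 37C, then stimulated 5 min with 25 nM vasopressin; phospho-ERK read by AlphaScreen SureFire after lysis.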
15-hLO inh: 15-hLO (ALOX15) enzyme inhibition. P16050. purified 15hLO-1, xylenol orange hydroperoxide absorbance. Potency, µM (highest dose often 57.1 µM), inactives show at the highest dose activity change, negative = inhibition, most hits filed as inhibitors. hit rate 1.4% among 74,000. AID 887; also: % is scaled to controls: 0 for no effect and ±100 for the full control effect; nearly all actives have a fitted effect of over 55% in size
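Purified human 15hLO-1 (40 nM) in 25 mM Hepes pH 7.5, 0.01% Triton X-100, preincubated 15 min RT with compound, then 50 uM arachidonic acid for 6 min. Hydroperoxide read by ferrous/xylenol orange, 30 min; 573/405 nm absorbance ratio gave progress.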
Casp1 inh: blocks human caspase-1 allosterically or competitively; AID 900; Potency, µM (titrated, usually from 57.5 µM), for the others: top-dose activity change, negative = inhibition, actives largely listed as inhibitors; P29466; Caspase-1 enzyme, Ac-WEHD-AFC fluorogenic rate; hit rate 0.03% among 75,000;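 also: plate controls were vehicle for no effect and no substrate for full effect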
TSHR agonist: agonists of human thyroid stimulating hormone receptor | AID 926 | Potency, µM (series often up to 57.1 µM), for the others: top-dose activation, most hits filed as activators | hit rate 0.48% among 73,000 | HEK293-CNG-TSHR cells (CNG channel as cAMP sensor), membrane potential dye, cAMP; active = well fitted activation curve with a large enough effect in the main read-out, with a control signal flat, not every such curve was filed as active; inconclusive = small, poorly fitted or top-dose-only effect, or a change in a side signal; inactive = no such curve, though single readings can be large or run the other way; % of control where 0% means no effect;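 also: the control signal comes from parental cells without the receptor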
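HEK 293 cells stably expressing TSHR and a modified CNG channel, with CNG-only parental cells as counterscreen, were preloaded 60 min at room temperature with membrane potential dye containing 100 uM RO 20-1724. Compound exposure was 30 min, and depolarization was read as fluorescence at 590 nm.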
Numbers without * were called inactive; ? = inconclusive; / = no result shown; [ ] = dose if it differs, or a comment. Unless noted, calls follow the shape of the dose curve; as a rule, active = well fitted curve in the direction sought with a large enough effect; inconclusive = small, poorly fitted or top-dose-only effect, or another doubt; inactive = no such curve, though single readings can be large; an effect the other way counts as inactive or inconclusive. Potency is read from the fitted curve at half-maximal effect.

SMILES	HEK293 cAMP ctrl	Caspase-7 inhib	ERK AVP inh	15-hLO inh	Casp1 inh	TSHR agonist
O=C(CSc1nc2ccccc2c(=O)n1-c1ccccc1)NCc1ccco1	25.1µM*	-0.4%	9.1%	7.3%	-1.9%	?
CCn1c(=S)sc2c(=O)n(-c3ccccc3)c(SCC(=O)NCc3ccco3)nc21	20µM*	-1.2%	-4.6%	-0.8%	-1.2%	?
CCN1c2ccccc2NC2N=C(OC)C(c3ccccc3)C21 (stereo not given)	?	-3.3%	?	25.1µM*	-4.4%	?
COCCN(C(=O)Cn1nnc2ccccc21)C(C(=O)NC1CCCC1)c1cc(OC)ccc1OC (stereo not given)	25.1µM*	-8.3%	-3.4%	?	-2.0%	?
Cc1ccccc1-c1nccc(NCc2cccs2)n1	?	-6.2%	-9.7%	-15.6%	-5.2%	?
CC1(C)CC(=O)c2c(noc2-c2ccccc2)C1	7.4%	1.5%	28.2%	-3.7%	0.1%	18.8%
COc1ccc(C(=O)NC2CCN(S(=O)(=O)Cc3ccccc3)CC2)c(OC)c1	10µM*	5.5%	6.5%	12.7%	-0.7%	?
CC(C)OC(=O)CN1CCN(C2c3ccccc3-c3ccccc32)CC1	19.4%	0.4%	9.9%	0.6%	0.9%	25.1µM*
CC(=O)N1CCC2(CC1)CCN(C(=O)Nc1cccc(C#N)c1)CC2	6.1%	-0.1%	-10.1%	6.1%	-3.1%	-0.4%
Clc1ccc(C(c2nnnn2C2CCCCC2)N(Cc2cccnc2)Cc2ccco2)cc1 (stereo not given)	3.16µM*	-1.0%	-3.2%	20.9%	-0.3%	?
O=S(=O)(c1ccc(S(=O)(=O)N(Cc2ccco2)Cc2ccccc2Cl)cc1)N1CCCC1	15.1%	5.4%	27.5%	-4.2%	0.0%	/
Cc1ccccc1-n1nnnc1SCc1csc(-c2ccccc2)n1	3.16µM*	-5.4%	6.7%	-12.7%	-1.7%	?
N#CCCn1c(=O)c(-c2cccs2)nc2cnc(Oc3ccccc3)nc21	11.0%	?	-13.5%	-10.0%	/	-7.6%
CCOC(=O)c1ccc(NS(=O)(=O)c2ccc3c(c2)oc(=O)n3C)cc1	17.6%	1.4%	/	-6.9%	-1.8%	3.5%
N#Cc1ccc(CN2CC3(CCN(C(=O)c4cnccn4)CC3)C2)cc1	-3.6%	0.6%	-0.6%	7.6%	-1.5%	-0.5%
O[C@H](CCCN1CCN(c2ncc(F)cn2)CC1)c1ccc(F)cc1	9.8%	0.5%	-8.2%	-21.0%[25.6 µM]	-1.1%	8.6%
O=S(=O)(c1ccc(Oc2ccc(S(=O)(=O)N3CCOCC3)cc2)cc1)N1CCOCC1	8.3%[11.4 µM]	0.4%	-26.0%	2.7%[11.4 µM]	-1.1%	12.6%[11.4 µM]
CCC(NC(=O)NCCCn1ccnc1)(C(F)(F)F)C(F)(F)F	-14.4%	0.4%	0.0%	11.6%	2.0%	6.3%
N#CC1=C2SCN(c3ccccc3)CN2C(=O)CC1c1ccccc1Cl (stereo not given)	0.9%	-11.8%	5.6%	?	-0.3%	2.6%
c1ccc(-c2onc3cc4c(cc23)OCCO4)cc1	?	-18.5%	?	12.6µM*	-13.5%	?
COc1ccccc1N1CSC2=C(C#N)C(c3ccc(SC)cc3)CC(=O)N2C1 (stereo not given)	2.2%	-16.0%	4.9%	3.16µM*	0.4%	-1.5%
Cc1ccc(CCP(=O)(O)CN2CCCCC2)cn1	-9.5%	0.7%	/	0.1%	1.8%	4.4%
c1ccc(-c2csc(N3CCN(c4ccccn4)CC3)n2)cc1	11.6%	-1.1%	15.8µM*	-6.8%	-0.5%	15.5%
Cc1ccc(C(N)=Nc2ccccc2)cc1	1.4%[11.4 µM]	0.7%[11.5 µM]	13.3%[11.5 µM]	-2.9%[11.4 µM]	1.0%[11.5 µM]	-2.2%[11.4 µM]
CN(c1ccccc1)c1nc(-n2ccnc2)nc(-n2ccnc2)n1	22.8%	1.5%	?	14.7%	-1.4%	/
SMILES	HEK293 cAMP ctrl	Caspase-7 inhib	ERK AVP inh	15-hLO inh	Casp1 inh	TSHR agonist
O=C(Cn1c(=O)n(CCCC(=O)NC2CCCC2)c(=O)c2ccccc21)NCCC1=CCCCC1	24.8%	0.0%	-0.8%	-1.4%	2.2%	18.2%[11.4 µM]
N#CCSc1nc2cc(C(=O)N3CCCC3)ccc2c(=O)n1Cc1ccccc1	10.7%	-1.9%	?	-11.2%	-1.7%	10.1%
CC(C)Sc1oc(-c2ccco2)nc1S(=O)(=O)c1ccc(F)cc1	15.2%	-13.3%	11.4%	25.1µM*	-3.4%	-1.8%[11.4 µM]
Nc1nc(Cl)nc2c1ncn2[C@@H]1O[C@H](CO)[C@@H](O)[C@H]1O	/	1.8%	10µM*	1.4%	-2.2%	/
COC(=O)c1[nH]c2ccccc2c1NC(=O)CN1CCN(c2cccc(OC)c2)C(C)C1 (stereo not given)	17.7%	-4.5%	31.6µM*	-18.1%	-4.3%	1.8%
COc1ccc(CNc2ccnc(-c3ccc(C(=O)N(C)C)cc3)n2)c(OC)c1	0.794µM*	-3.8%	4.3%	0.2%	-2.5%	?
O=C(CN1CCc2ccccc2C1)N1CCN(S(=O)(=O)c2ccccc2)CC1	7.5%	-0.7%	15.8%	6.9%	-0.1%	17.5%[11.4 µM]
CCOC(=O)C(C(C)=O)c1c(Br)c(O)c(O)c2c(C(=O)c3ccc(C)cc3)coc12 (stereo not given)	14.3%	-3.1%	?	2µM*	-2.4%	11.0%
O=C(Nc1ccc2c(c1)OCO2)N1CCN(C/C=C/c2ccccc2)CC1	?	-2.2%	?	31.6µM*	-7.3%	?
Cc1cccc(N2CCN(c3nnnn3-c3ccccc3)CC2C)c1 (stereo not given)	25.1µM*	-0.8%	-13.9%	-3.8%	-1.3%	?
CCC(=O)N1CCCc2cc(S(=O)(=O)N3CCN(c4ncccn4)CC3)ccc21	7.2%	-0.9%	?	2.6%	-3.4%	4.0%
COc1ccc2nc(N3CCCCC3)c(C#N)cc2c1	5.2%	?	102.5%	25.1µM*	/	6.2%
O=C1c2ccccc2C(=O)N1CCCc1nc(-c2ccc(Cl)cc2)no1	0.159µM*	-3.4%	2.0%	11.5%	0.5%	?
CCOC(=O)N1CCC(NC(=O)C(CC(C)C)NC(=O)C2CCCCC2)CC1 (stereo not given)	11.3%	2.5%	12.0%	15.8µM*	-1.8%	0.4%
Cc1ccc(-c2nnc(N3CCN(C(=O)c4ccco4)CC3)c3ccccc23)cc1	0.7%	1.9%	25.1µM*	-22.0%	-1.6%	-5.8%
CCOC(=O)OCC1OC(c2ccccc2)C=CC1Oc1ccc2oc(=O)cc(C)c2c1 (stereo not given)	7.3%[11.4 µM]	-1.5%[11.5 µM]	17.5%[11.5 µM]	-2.1%[11.4 µM]	-5.5%[11.5 µM]	-4.4%[11.4 µM]
COc1ccc(-c2[nH]ncc2-c2ccc3c(c2)OCCO3)c(O)c1	15.4%	0.4%	-17.3%	?	0.2%	9.9%
Nc1c(C(=O)NCc2ccco2)nnn1Cc1ccccc1	?	-1.3%	5.6%	6.7%	0.2%	?
COc1ccc(-n2c(Cc3cccn3C)nnc2SCC(=O)N2CCCc3ccccc32)cc1	24.2%	-8.2%	10.6%	12.6µM*	-3.2%	15.9%
Cc1cc(C#N)c(C)n1-c1cc(C(F)(F)F)ccc1N1CCOCC1	12.6µM*	-4.3%	18.3%	-8.1%	-3.8%	?
